Assay results reported in PubChem BioAssay AID1347075 (National Center for Advancing Translational Sciences (NCATS), 2019).
The whole screen tested about 400,000 compounds, of which about 5,500 (1.4%) were called active. Roughly 9% stayed inconclusive and do not appear here. This is one part of a sample in which actives are shown more often than they occur. Unmarked numbers belong to inactive results. Calls come from the whole dose curve; as a rule, active = well fitted cell-killing curve with a large enough effect; inconclusive = small, poorly fitted or top-dose-only effect, or effect the other way; inactive = flat fitted curve, though single readings scatter.

Experiment: qHTS assay for MDR1-selective chemotherapeutics: Primary screen using the parental adenocarcinoma cell KB-3-1; note: nearly all actives have a fitted effect of over 60% in size
Settings: KB-3-1 viability, CellTiter-Glo ATP luminescence, 72 h; series mostly up to 46.1 µM; activity change, negative = cytotoxic: at the top concentration
Outline: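 Screening of KB-3-1 cells (DMEM, 10% FBS, phenol-red free) ran from lowest to highest compound concentration; after 72 h at 37 °C viability was read luminescently and curves fitted.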
% is set by controls: 0 for no effect and ±100 for the full control effect; potency is the fitted concentration of half-maximal effect.

| Compound | Potency | activity change, negative = cytotoxic |
| --- | --- | --- |
| Cc1noc(C)c1COC(=O)COc1ccc(-c2ccccc2)cc1 | – | -1.36% |
| C/C=C/c1ccc(OCC(=O)OCC(=O)Nc2c(C)nn(-c3ccccc3)c2C)c(OC)c1 | – | 3.03% |
| COc1ccc(Cn2c(-c3ccc(Cl)cc3)c[n+]3ccccc23)cc1 | 3.66 µM (active) | – |
| Cn1cc([N+](=O)[O-])c(C(=O)Nc2ccc3c(c2)OCCO3)n1 | – | -20.5% |
| COc1ccc(C2C(C#N)=C(/N=C/N3CCOCC3)OC3=C2C(=O)CC(C)(C)C3)cc1OC (centres undefined) | – | 7.96% |
| COc1ccc2sc(-c3ccc(N(C)C)cc3)c(C#CCO)c2c1 | 16.4 µM (active) | – |
| COc1cc(CNCCSc2nnnn2C)ccc1OCc1c(F)cccc1Cl | 18.4 µM (active) | – |
| Cc1cccc2c(=O)cc(CSc3ccccc3NC(=O)C(C)C)[nH]c12 | – | 0% |
| Cc1cc(=O)oc2cc(OCC3CC(c4ccccc4Cl)=NO3)ccc12 (centres undefined) | 1.3 µM (active) | – |
| Cc1ccc(C)c(N2CCN(S(=O)(=O)c3ccc4c(c3)C(C(C)C)C(=O)N4)CC2)c1 (centres undefined) | – | -22.4% |
| CCn1c(=O)c2cc(C(=O)NCCc3ccc(Cl)cc3)sc2c2ccccc21 | – | 12.2% |
| COC(=O)c1scc(-c2ccc(C)cc2)c1S(=O)(=O)Nc1cc(Cl)c(OC)cc1OC | – | -0.714% |
| COc1ccc(C2c3c(oc4ccccc4c3=O)C(=O)N2Cc2ccc3c(c2)OCO3)cc1 (centres undefined) | – | -6.25% |
| Cc1cc(C)n2ncc(C(=O)N3CCCC3)c2n1 | – | 5.58% |
| Cc1ccc(Nc2ccccc2N)cc1 | 20.6 µM (active) | – |
| COc1cccc2sc(N(CCCN(C)C)C(=O)CCS(=O)(=O)c3ccccc3)nc12 | 18.4 µM (active) | – |
| O=C(c1cccc(Cl)c1)N1CCN(CCc2ccncc2)CC1 | – | -4.29% |
| Cc1cc(C)cc(NC(=O)Cn2c(=O)c3ccccc3n3nncc23)c1 | – | 20.8% |
| CC(=O)Nc1cccc(-c2ccnc3c2CC(C)(C(=O)NCc2ccco2)O3)c1 (centres undefined) | – | -6.09% |
| COc1cccc(Cn2c(SCc3ccc(C(=O)N4CCC(C)CC4)cc3)nc3ccncc32)c1 | – | 3.38% |
| Cc1cccnc1NC(=O)c1cccc(S(=O)(=O)N2CCN(c3ccc(F)cc3)CC2)c1 | 20.6 µM (active) | – |
| CSc1ccccc1NC(=O)c1cc(Cl)sc1Cl | – | 5.25% |
| CC(C)(O)C#Cc1ccc(CN2CCC(CO)(CCc3ccccc3)CC2)cc1 | – | -3.77% |
| CCN(CC)S(=O)(=O)c1nnc(NC(=O)COc2ccccc2Cl)s1 | – | 11.8% |
| CN(C)CCCn1c(N)c(C#N)c2nc(C#N)c(C#N)nc21 | 23.1 µM (active) | – |

| Compound | Potency | activity change, negative = cytotoxic |
| --- | --- | --- |
| O=C(CSc1ccccc1)Nc1ccc(C(=O)Nc2cccc(O)c2)cc1 | – | -0.55% |
| CCCCCn1c(CCCNC(=O)c2ccccc2OC)nc2ccccc21 | – | 1.41% |
| Cc1ccn2c(-c3csc(Nc4ccc(C(=O)O)cc4)n3)c(C)nc2c1 | – | -6.25% |
| N#Cc1ccc(OC2=NS(=O)(=O)c3ccccc32)cc1 | – | -6.03% |
| Cc1ccc(CNC(=O)c2c(O)nc3c(C)cccn3c2=O)cc1 | – | -7.52% |
| Cc1ccc2cccc(NC(=O)C(C)Oc3ccc(C)c(C)c3)c2n1 (centres undefined) | – | -2.07% |
| CCOC(=O)C1=CC[C@@H](c2ccccc2)N(S(=O)(=O)c2ccc(C)cc2)[C@H]1c1ccc(CC)cc1 | – | -1.65% |
| CCc1ccc(NC(=O)c2cc(S(=O)(=O)NC3CCCCCC3)ccc2F)cc1 | – | -5.14% |
| CCCCNC(=O)c1cc(-c2ccc(Cl)c(Cl)c2)on1 | – | 13.5% |
| Cc1cccc(OCCSc2nc3ccccc3n2CC(=O)N2CCCCC2)c1C | – | -3.81% |
| Cc1ccc(S(=O)(=O)N(CC(=O)Nc2cccc([N+](=O)[O-])c2)Cc2ccc(Cl)cc2)cc1 | – | -5% |
| COc1ccc(CCNc2ncnc3c2cnn3-c2ccc(C)cc2)cc1 | – | 6.58% |
| COc1ccc(OC)c(NC(=O)C2CCCN(S(=O)(=O)c3ccc4c(c3)CCCC(=O)N4)C2)c1 (centres undefined) | – | -1.19% |
| Cc1oc2ncnc(N3CCCCC3)c2c1C(=O)N1CCN(c2cccc(Cl)c2)CC1 | – | -8.44% |
| O=C(CN1c2ccccc2S(=O)(=O)c2ccccc21)Nc1cccc(C(F)(F)F)c1 | – | -4.61% |
| COc1cccc(C(=O)NCCS(=O)(=O)NCC2CCCO2)c1 (centres undefined) | – | -6.43% |
| O=C1C=C(c2cc(C(F)(F)F)cc(C(F)(F)F)c2)C[C@@H](c2ccc3c(c2)OCO3)C1 | – | -26.9% |
| CC1=NNC(=O)C1CCC(=O)N/N=C\c1ccc(Cl)c(Cl)c1 (centres undefined) | – | 23.2% |
| COc1ccc2c(c1OC)C(=O)OC2Nc1nc(-c2ccccc2)cs1 (centres undefined) | 3.66 µM (active) | – |
| CCOc1ccc(NC(=O)C(=O)NCCc2csc3nc(-c4ccccc4F)nn23)cc1 | – | 7.86% |
| Cc1ccc(S(=O)(=O)c2c(Nc3cccc(Cl)c3)sc(C(=O)c3ccc4c(c3)OCO4)c2N)cc1 | 14.6 µM (active) | – |
| CCOc1ccccc1NC(=O)Cn1nnc(C(=O)Nc2ccc(C)c(C)c2)c1N | – | 0.046% |
| CCc1nn(-c2cc(Oc3cccc4ccccc34)nc(-c3ccccc3)n2)c(N)c1C#N | 5.8 µM (active) | – |
| CC(C)c1ccc2oc(-c3cc(NC(=O)c4cccs4)ccc3Cl)nc2c1 | – | 3.62% |
| Cc1c(Nc2cc(N3CCCC(C)C3)c3nonc3c2[N+](=O)[O-])c(=O)n(-c2ccccc2)n1C (centres undefined) | – | 4.28% |

| Compound | Potency | activity change, negative = cytotoxic |
| --- | --- | --- |
| CC(=O)Nc1cnc(-c2ccc(O)cc2C)cn1 | – | -0.089% |
| CCN1/C(=C/c2ccc3ccc(C)cc3[n+]2CC)Sc2ccccc21 | 2.59 µM (active) | – |
| CCCC(=O)Nc1cc(OCC)c(NC(=O)NC2CCCCC2)cc1OCC | – | -0.982% |
| Cc1cc(C)n2ncc(C(=O)Nc3cccc(C#N)c3)c2n1 | – | 0% [at 9.22 µM] |
| COc1ccc(-n2nnc(-c3nsc(NC(=O)c4ccc(C)c(C)c4)n3)c2C)cc1Cl | – | 1.71% |
| CCOc1ccc(CC(=O)NCCc2csc3nc(-c4ccccc4F)nn23)cc1 | – | 0.131% |
| COc1ccc(NC(=O)CSc2nccn2Cc2ccc3c(c2)OCO3)cc1 | – | 15.4% |
| NC(=O)Nc1ccc(C(=O)OCC(=O)NC2CCCc3ccccc32)cc1 (centres undefined) | – | 3.73% |
| CC(=O)Nc1ccc(NC(=O)CCCc2nc(-c3ccc(C(C)(C)C)cc3)no2)cc1 | – | -10.4% |
| Cc1ccc(-c2nc(=N)sn2Cc2ccccc2)cc1 | – | -13.7% |
| CCN1CCN(c2ncnc3c2cnn3-c2ccc(C)c(C)c2)CC1 | – | -9.73% |
| CCC(=O)N1CCc2cc(Br)cc(S(=O)(=O)NCc3ccc(Cl)cc3)c21 | – | -8.85% |
| Cc1nn(-c2ccccc2)c(C)c1NC(=O)COC(=O)c1cc(Cl)ccc1O | – | 9.05% |
| O=C1CCCN1C(=O)COc1ccc([N+](=O)[O-])cc1 | – | -1.51% |
| CC(=O)c1cccc(Nc2ccc3cc(S(=O)(=O)N4CCC(C)CC4)ccc3n2)c1 | – | -15.4% |
| CCOC(=O)c1c(-c2cccc(C)c2)csc1NC(=O)c1c(-c2ccccc2)noc1C | 5.17 µM (active) | – |
| COc1ccccc1NC(=O)c1sc2nc(C)c(C(=O)Nc3ccc(Cl)cc3)c(-c3ccc(Br)cc3)c2c1N | – | 9.2% |
| COc1ccc(-c2ccc3ncnc(NCc4cccs4)c3c2)cc1OC | – | -8.64% |
| CC(=O)c1ccc(N2CCN(c3nc4c(S(=O)(=O)c5ccccc5)nnn4c4ccc(Cl)cc34)CC2)cc1 | – | 1.16% |
| COc1cc(NC(=O)c2cc(C3CC3)nc3c2c(C)nn3-c2ccccc2)cc(OC)c1 | – | 2.42% |
| O=C(/C=C/c1ccccc1)N1CCN(Cc2cc(=O)n3nc(-c4ccccc4F)sc3n2)CC1 | – | -7.72% |
| O=C(CCNC(=O)c1ccc(Cl)cc1)NC1CCCc2ccccc21 (centres undefined) | 7.31 µM (active) | – |
| CCc1cccc(-n2nnc(-c3nsc(NC(=O)c4ccc(C)cc4)n3)c2C)c1 | – | 0.369% |
| Cc1ccc(C)c(S(=O)(=O)N2CCN(c3ncnc4sccc34)CC2)c1 | 9.2 µM (active) | – |
| CC(NC(=O)CNC(=O)Cc1cccc2ccccc12)c1ccc(S(N)(=O)=O)cc1 (centres undefined) | – | -31.1% |

| Compound | Potency | activity change, negative = cytotoxic |
| --- | --- | --- |
| O=C(CNS(=O)(=O)c1cccs1)N1CCN(c2ccccc2Cl)CC1 | – | 5.47% |
| Cc1cc(N2CCN(c3cccc(C(F)(F)F)c3)CC2)n2nc(-c3ccccc3)nc2n1 | – | 10.4% |
| Cc1ccc(N2CCN(C(=O)CCc3c(C)nc4c(c3C)c(=O)n(C)c(=O)n4C)CC2)c(C)c1 | – | 11.6% |
| COc1cccc(-c2cc(NC(C)=O)c3ncc(-c4cccc(C(C)=O)c4)n3c2)c1 | – | 0% |
| CN1C(=O)c2ccccc2Sc2ccc(NC(=O)Cc3ccc(Cl)cc3)cc21 | – | 3.86% |
| COc1ccc(/C=C(\C#N)c2c[nH]c3ccccc23)cc1 | 1.64 µM (active) | – |
| CN(C)c1ccc(/C=C/C(=O)c2ccc(O)cc2)cc1[N+](=O)[O-] | 20.6 µM (active) | – |
| Cc1ccc2oc(=O)c3cnn(CC(=O)N4CCN(c5cccc(Cl)c5)CC4)c3c2c1 | – | -1.01% |
| CC(NC(=O)c1ccccc1SCC(=O)N1CCCC1)c1ccccc1 (centres undefined) | – | -7.79% |
| O=C1C[C@H]2C=CCc3cccc(c32)CN1Cc1ccccc1 | – | -5.23% |
| CC1=C(C)CC(C(=O)NNC(=O)c2ccccc2O)C(C(=O)O)C1 (centres undefined) | – | 0% |
| COC(=O)c1cc(NC(=O)CCS(=O)(=O)c2cc(Br)cc3c2N(C(=O)C2CC2)CC3)cc(C(=O)OC)c1 | – | 4.7% |
| COc1ccccc1/C=N\Nc1cc(C)nc(-n2nc(C)cc2C)n1 | 7.31 µM (active) | – |
| CCS(=O)(=O)N1CCC(n2c(C)nc3cccnc32)CC1 | – | 6.58% |
| COc1ccc(-c2cccc(NS(=O)(=O)c3cc(C)c(OC)c(C)c3C)c2)nn1 | 3.66 µM (active) | – |
| Cc1cccc(-n2ccnc2SCC(=O)Nc2cc(C(F)(F)F)ccc2Cl)c1 | – | -13% |
| COc1cc2nc(SCc3ccc(F)cc3)n3nc(CCn4c(C)nc5ccccc54)nc3c2cc1OC | – | 13.2% |
| CCc1ccccc1OCC(=O)Nc1ccc(C)c(S(=O)(=O)N2CCCCCC2)c1 | 18.4 µM (active) | – |
| Cc1cc(C)cc(Nc2ncnc3onc(-c4ccc(F)cc4)c23)c1 | – | -3.07% |
| CN(C(=O)CSc1nc2ccccc2n1Cc1ccccc1C#N)c1ccccc1 | – | 1.02% |
| Cc1noc(C)c1S(=O)(=O)N(CC(=O)Nc1ccc2c(c1)OCCO2)c1ccc(C(C)C)cc1 | – | -18.5% |
| O=C(CSc1nnc(-c2ccncc2)n1-c1ccccc1)Nc1ccc(Cl)c(Cl)c1 | – | -0.827% |
| CCCn1nc(C(=O)Nc2ccc3nc(C)sc3c2)c2ccccc2c1=O | – | -0.715% |
| COc1ccc(-c2nc3ccccc3o2)cc1NC(=O)c1cc([N+](=O)[O-])ccc1N1CCOCC1 | – | 4.59% |
